The source of these data is PubChem BioAssay.

Structures are written as SMILES. A number with no mark means an inactive call. Active and inactive are the calls of the source. No stated cut-off is given here; in the data, active means inhibition above about 28%; inactive means the rest.

This test is described as follows: StAR promoter reporter inhibitors, counter-screen for LRH-1 inverse agonist project, cell-based, luminescence, high throughput (AID 651611). The following applies: StAR promoter luciferase reporter counterscreen, at 3.6 µM, hits give high values.
Regarding `Cc1ccc(Oc2ccc(C(=O)NCc3ccncc3)cc2)cc1`, the inhibition is 10.2%.

Consider `O=C(CCl)Nc1ccc(Oc2cnc3ccccc3n2)cc1`, for which the inhibition was 43.6% (active).

As for `CN(C)CCNC(=O)c1ccc(Cl)c2cc3ccccc3nc12`, the inhibition is 70.1% (active).

Regarding `Cc1ncc(CO)c(/C=N/Nc2ccc(C(F)(F)F)cn2)c1O`, the inhibition is 71.1% (active).

`COc1ccc(S(=O)(=O)N2CCOCC2)cc1NC(=O)CCNC(=O)c1ccc(Br)cc1`: the inhibition is 90.4% (active).

Take `C=C1C(=O)C23CCC4C(C)(C(=O)OC)CCCC4(C)C2CCC1(O)C3` (stereo not drawn): the inhibition is 67.4% (active).

Consider `CN(C)CCNc1ccc2nnn3c4ccc(O)cc4c(=O)c1c23`, for which the inhibition was 47.1% (active).

As to `Cc1ccc(C(=O)C(C(=O)/C=C/c2ccccc2)=C2SCCCS2)cc1`, the inhibition was 30.6% (active).
